In PubChem BioAssay (NCATS):
“And” between values parts separate entries of the source, which are not always exact repeats. Identical values can stand only once. Records with an inconclusive call do not appear. Where a call stands in place of a potency, no number is given. A number with no mark means an inactive call. The source made the active and inactive calls. Unless noted, the call rests on the fitted dose curve; in most records, active means well fitted curve in the direction sought with a large enough effect; inconclusive means small, poorly fitted or top-dose-only effect, or another doubt; inactive means no such curve, though single readings can be large; an effect the other way counts as inactive or inconclusive.

Tests used:
[1] = biological target: Cellular tumor antigen p53 (Homo sapiens) (UniProt P04637); assay: Primary qHTS for small molecule compounds that upregulate eGFP-tagged delta133p53alpha (in N-terminal) cells. (AID 2060322); conditions: NCI-H358 eGFP-delta133p53alpha fluorescence, 24 h; activation: stronger effect = higher value;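 further: cells pre-induced with doxycycline then dosed without doxycycline; series mostly up to about 56 µM; nearly all actives have a fitted effect of over 75% in size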
Cellular tumor antigen p53 (Homo sapiens), sequence (P04637 whole entry, looked up, the tested form may be a part): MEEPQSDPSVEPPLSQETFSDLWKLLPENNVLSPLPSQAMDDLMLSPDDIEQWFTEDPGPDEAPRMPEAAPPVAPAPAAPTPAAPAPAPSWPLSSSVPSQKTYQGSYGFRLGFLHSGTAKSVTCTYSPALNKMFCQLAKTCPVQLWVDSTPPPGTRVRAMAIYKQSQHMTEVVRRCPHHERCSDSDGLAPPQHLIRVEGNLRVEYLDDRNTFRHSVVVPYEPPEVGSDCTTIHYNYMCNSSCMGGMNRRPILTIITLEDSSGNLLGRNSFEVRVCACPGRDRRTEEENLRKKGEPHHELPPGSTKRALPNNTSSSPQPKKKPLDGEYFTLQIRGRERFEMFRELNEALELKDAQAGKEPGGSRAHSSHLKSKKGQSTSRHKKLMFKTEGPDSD
Summary of the method: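 NCI-H358 cells pre-induced 24 h with 10 ng/ml doxycycline for eGFP-delta133p53alpha, plated dox-free and exposed 24 h at 37C to titrated compounds. Fixed, Hoechst-stained; gated GFP peak intensity by laser scanning cytometry, normalized to DMSO (0%) and 57.5 uM 5-azacytidine (100%).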

[2] = biological target: Cellular tumor antigen p53 (Homo sapiens) (UniProt P04637); assay: Primary qHTS for small molecule compounds that upregulate eGFP-tagged delta133p53alpha (in C-terminal) cells. (AID 2060324)
Summary of the method: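 Doxycycline (100 ng/ml, 24 h) first induced the eGFP fusion in NCI-H358 C-terminal-tag cells. Washed-out cells then received titrated compounds for 24 h at 37 °C before paraformaldehyde fixation, Hoechst staining and cytometric GFP quantification.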

[3] = biological target: Aldehyde dehydrogenase, mitochondrial (Homo sapiens) (UniProt P05091); assay: qHTS for Inhibitors of the Aldehyde Dehydrogenase Family (ALDH2) Validation screens (AID 2061302; active means well fitted inhibition curve with a large enough effect; title and protocol of this record describe different tests)
[4] = biological target: Retinaldehyde dehydrogenase 3 (Homo sapiens) (UniProt P47895); assay: qHTS for Inhibitors of the Aldehyde Dehydrogenase Family (ALDH1A3) Validation screen (AID 2061312); further: nearly all actives have a fitted effect of over 45% in size
[5] = BET inhibitor-based combinations targeting novel dependencies in MECOM-rearranged (r) AML: OCI-AML3 cell line (AID 2202232); conditions: Potency: OCI-AML3 viability; further: nearly all actives have a fitted effect of over 35% in size; further: potency means the concentration at half of the fitted maximal effect
Summary of the method: (§1)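 500 cells/well; 11-pt dose curve; 48 h, standard incubator; CellTiter-Glo luminescence after 15 min RT; DMSO/empty-well normalization; AUC plus Z-AUC (mean-centered within each line).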

[6] = BET inhibitor-based combinations targeting novel dependencies in MECOM-rearranged (r) AML: HNT-34 cell line (AID 2202234); further: nearly all actives have a fitted effect of over 35% in size; further: potency means the concentration at half of the fitted maximal effect
Summary of the method: (§2)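 Cells were plated at 500 per well and exposed to each drug across an 11-point dose range for 48 hr at standard incubator conditions. Viability was read by CellTiter-Glo luminescence, and activity was expressed as AUC and per-cell-line Z-transformed AUC.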

[7] = BET inhibitor-based combinations targeting novel dependencies in MECOM-rearranged (r) AML: UCSD-AML1 cell line (AID 2202235); further: nearly all actives have a fitted effect of over 40% in size; further: potency means the concentration at half of the fitted maximal effect
Summary of the method: as §2

[8] = BET inhibitor-based combinations targeting novel dependencies in MECOM-rearranged (r) AML: AML-191 cell line (AID 2202236; further: nearly all actives have a fitted effect of over 35% in size; further: potency means the concentration at half of the fitted maximal effect)
Summary of the method: as §1

[9] = BET inhibitor-based combinations targeting novel dependencies in MECOM-rearranged (r) AML: AML-194 cell line (AID 2202237; further: nearly all actives have a fitted effect of over 40% in size; further: potency means the concentration at half of the fitted maximal effect)
Summary of the method: as §1

[10] = BET inhibitor-based combinations targeting novel dependencies in MECOM-rearranged (r) AML: MV-4-11 cell line (AID 2202233); further: nearly all actives have a fitted effect of over 45% in size; further: potency means the concentration at half of the fitted maximal effect
Summary of the method: as §2

[11] = BET inhibitor-based combinations targeting novel dependencies in MECOM-rearranged (r) AML: SET-2 cell line (AID 2202231); conditions: SET-2 AML cells viability, CellTiter-Glo luminescence, 48 h; viability: stronger effect = lower value, concentration not given here; further: nearly all actives have a fitted effect of over 35% in size; further: potency means the concentration at half of the fitted maximal effect
Summary of the method: as §1

[12] = biological target: Retinal dehydrogenase 2 (Homo sapiens) (UniProt O94788); assay: qHTS for Inhibitors of the Aldehyde Dehydrogenase Family (ALDH1A2) Confirmation screens (AID 2061314); further: nearly all actives have a fitted effect of over 65% in size
[13] = biological target: Aldehyde dehydrogenase 1A1 (Homo sapiens) (UniProt P00352); assay: qHTS for Inhibitors of the Aldehyde Dehydrogenase Family (ALDH1A1) Confirmatory screens (AID 2061316); further: potency means the concentration at half of the fitted maximal effect; nearly all actives have a fitted effect of over 65% in size

Structure (SMILES) | activation [1] | Potency [2] | Potency [3] | Potency [4] | Potency [5] | Potency [6] | Potency [7] | Potency [8] | Potency [9] | Potency [10] | viability [11] [%] | Potency [11] | Potency [12] | Potency [13]
NC(=O)c1ncn([C@@H]2O[C@H](CO)[C@@H](O)[C@H]2O)c1O | -26.8% and 40.7% | inactive | inactive | inactive | inactive | inactive | inactive | inactive | inactive | – | – | – | – | –
CC(=O)Oc1ccccc1C(=O)O | 23.2% and 81.8% and -5.87% | inactive | inactive | inactive | – | inactive | inactive | inactive | inactive | inactive | – | – | – | –
Cc1ccc(N(CC2=NCCN2)c2cccc(O)c2)cc1 | -15.3% and 15.9% | inactive | inactive | inactive | – | – | 23.5 µM (active) | – | – | 26.3 µM (active) | 97.5 | – | – | –
CC1COc2c(N3CCN(C)CC3)c(F)cc3c(=O)c(C(=O)O)cn1c23 (centres undefined) | 11.7% and -7% and 13.8% | inactive | inactive | inactive | – | inactive | inactive | inactive | inactive | inactive | – | – | – | –
Cc1cc(C(C)(C)C)cc(C)c1CC1=NCCN1 | 4.18% and 6.06% and -36% | inactive | inactive | inactive | – | – | – | – | inactive | 18.6 µM (active) | – | – | – | –
CCOC(=O)C1=C(O)C(=O)N(Cc2ccccc2)C1 | -27.1% | inactive | inactive | inactive | – | inactive | inactive | inactive | inactive | – | 93.1 | – | – | –
Oc1ccc(/C=C/c2cc(O)cc(O)c2)cc1 | 1.67% and -36.3% | inactive | inactive | inactive | 14.8 µM (active) | – | – | – | – | 16.6 µM (active) | – | – | – | –
CC(=O)N1CCN(c2ccc(OC[C@H]3CO[C@](Cn4ccnc4)(c4ccc(Cl)cc4Cl)O3)cc2)CC1 | -11.5% and -0.0769% | inactive | inactive | inactive | inactive | inactive | inactive | inactive | – | inactive | – | – | – | –
NCCc1ccc(O)c(O)c1 | -4.36% and 11.8% | inactive | inactive | inactive | – | – | inactive | inactive | inactive | – | 112 | – | – | –
Cn1cnc([N+](=O)[O-])c1Sc1ncnc2nc[nH]c12 | -10% | inactive | inactive | inactive | – | – | inactive | – | 0.468 µM (active) | – | – | 1.66 µM (active) | – | –
O=c1c(-c2ccc(O)cc2)coc2cc(O)cc(O)c12 | -2.22% and -24.3% and -49.4% | inactive | inactive | inactive | – | 21.5 µM (active) | – | 42.8 µM (active) | – | 34 µM (active) | – | 42.8 µM (active) | – | –
CN[C@H](CC(C)C)C(=O)N[C@H]1C(=O)N[C@@H](CC(N)=O)C(=O)N[C@H]2C(=O)N[C@H]3C(=O)N[C@H](C(=O)N[C@H](C(=O)O)c4cc(O)cc(O)c4-c4cc3ccc4O)[C@H](O)c3ccc(c(Cl)c3)Oc3cc2cc(c3O[C@@H]2O[C@H](CO)[C@@H](O)[C@H](O)[C@H]2O[C@H]2C[C@](C)(N)[C@H](O)[C@H](C)O2)Oc2ccc(cc2Cl)[C@H]1O | -2.02% | inactive | inactive | inactive | – | – | inactive | inactive | inactive | – | 117 | – | – | –
Nc1nnc(-c2cccc(Cl)c2Cl)c(N)n1 | 5.86% and 2.46% and -39.9% | inactive | inactive | inactive | – | inactive | inactive | inactive | inactive | inactive | 116 | – | – | –
Oc1ccccc1O | -3.18% | inactive | inactive | – | – | – | – | – | – | – | – | – | inactive | 11.3 µM (active)
CC(C)Cc1ccc(C(C)C(=O)O)cc1 (centres undefined) | 17.5% and 9.01% | inactive | inactive | inactive | – | inactive | inactive | inactive | inactive | – | 111 | – | – | –
CCN1CCc2nc(N)oc2CC1 | -8.37% and -17.5% | inactive | inactive | – | – | – | – | – | – | – | – | – | inactive | –
NC12CC3CC(CC(C3)C1)C2 | 1.69% and 3.9% | inactive | inactive | inactive | – | inactive | inactive | inactive | – | inactive | – | – | – | –
CC(C[N+](C)(C)C)OC(N)=O (centres undefined) | -5.86% and -4.18% and -40.2% | inactive | inactive | inactive | – | inactive | – | inactive | inactive | inactive | 116 | – | – | –
CC[C@H](C)C(=O)O[C@H]1CCC=C2C=C[C@H](C)[C@H](CC[C@@H]3C[C@@H](O)CC(=O)O3)[C@H]21 | -12.3% | inactive | inactive | inactive | 11.8 µM (active) | – | – | – | – | – | – | – | – | –
CN1CCC(=C2c3ccccc3C=Cc3ccccc32)CC1 | -15.3% and 19.5% and -34.1% | inactive | inactive | inactive | – | – | inactive | – | inactive | – | – | 13.2 µM (active) | – | –
NC(N)=NC(=O)c1nc(Cl)c(N)nc1N | 11.3% and -28.8% and -10.6% | inactive | inactive | inactive | 9.59 µM (active) | – | 30.3 µM (active) | – | – | 13.5 µM (active) | – | – | – | –
O=C(c1ccc(OCCN2CCCCC2)cc1)c1c(-c2ccc(O)cc2)sc2cc(O)ccc12 | 20.9% and -56% | inactive | inactive | inactive | 11.8 µM (active) | – | inactive | – | 20.9 µM (active) | 18.6 µM (active) | – | – | – | –
Nc1nc(N)c(N=O)c(OCC2CCCCC2)n1 | -20.9% | inactive | inactive | inactive | – | 5.25 µM (active) | 3.32 µM (active) | – | – | – | – | – | – | –
Nc1c2c(nc3ccccc13)CCCC2 | -15.6% and 9.21% and -7.03% | inactive | inactive | inactive | – | – | – | inactive | – | – | 102 | – | – | –
C[C@H]1O[C@@H](n2cc(F)c(=O)[nH]c2=O)[C@H](O)[C@@H]1O | 2.35% | inactive | inactive | inactive | – | – | – | – | – | 13.2 µM (active) | – | – | – | –
